Measured values as given in PubChem BioAssay.
Activity calls are given as the source filed them.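 Rule for the calls, unless noted: active = mean inhibition over 43.08%, the solvent-only control mean plus 3 SD; inactive = the rest.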

Assays:
[1] = target: Nuclear receptor coactivator 3 (Homo sapiens) (UniProt Q9Y6Q9); assay: SRC3 coactivator transcriptional activity inhibitors, confirmation, cell-based, luminescence, quadruplicate (AID 588792); settings: HEK293 GAL4-SRC3 luciferase reporter, at 3.6 µM, active compounds read high;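 note: 0% = DMSO treated cells and 100% = gossypol at 36 µM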
[2] = tested on: transactivating tegument protein VP16 (Human herpesvirus 1), Gal4-VP16 luciferase reporter; assay: VP16 transactivation inhibitors, counter-screen for SRC3 inhibitor project, cell-based, luminescence, high throughput (AID 588794; in the data active = inhibition above about 30%); settings: mammalian cells, VP16-driven luciferase reporter luminescence; at 3.6 µM; active compounds read high
[3] = target: Nuclear receptor coactivator 1 (Homo sapiens) (UniProt Q15788); assay: SRC1 coactivator transcriptional activity inhibitors, confirmation, cell-based, luminescence, quadruplicate (AID 588820;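 active = mean inhibition above 46.68%, the untreated control wells mean plus 3 SD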;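 note: 0% = DMSO wells and 100% = gossypol 36 µM treated wells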); settings: HEK293 GAL4-SRC1 luciferase reporter, at 3.6 µM, active compounds read high
[4] = VP16 transactivation inhibitors, counter-screen for SRC1 inhibitor project, cell-based, luminescence, high throughput (AID 588824; in the data active = inhibition above about 25%); settings: cell-based VP16 transactivation luciferase luminescence; at 3.6 µM; active compounds read high
[5] = StAR promoter reporter inhibitors, counter-screen for LRH-1 inverse agonist project, cell-based, luminescence, high throughput (AID 651611; in the data active = inhibition above about 28%); settings: StAR promoter luciferase reporter counterscreen, at 3.6 µM, active compounds read high
[6] = target: Nuclear receptor subfamily 5 group A member 2 (Homo sapiens) (UniProt O00482); assay: LRH-1 (NR5A2) inverse agonists, retest, confirmation, cell-based, luminescence (AID 651613; in the data active = inhibition above about 42%;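 note: HEK293T cells co-transfected with LRH-1 and StAR promoter luciferase reporter; 0% = vehicle wells and 100% = parental cells lacking receptor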); settings: cell-based LRH-1 luciferase reporter, inverse agonism; at 3.6 µM; active compounds read high
[7] = target: Steroidogenic factor 1 (Homo sapiens) (UniProt Q13285); assay: SF1 (NR5A1) inverse agonists, counter-screen for LRH-1 inverse agonist project, cell-based, luminescence, high throughput (AID 651614; in the data active = inhibition above about 44%;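 note: cells cotransfected with StAR promoter reporter and SF1 expression vector; 0% = vehicle on cells with receptor and 100% = vehicle on cells lacking receptor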); settings: cell-based SF1 luciferase reporter, at 3.6 µM, active compounds read high
[8] = VP16 transactivation reporter inhibitors, counter-screen for LRH-1 inverse agonist project, cell-based, luminescence, high throughput (AID 651615; in the data active = inhibition above about 33%); settings: Gal4-VP16 luciferase reporter cells, at 3.6 µM, active compounds read high

Measured: inhibition

Steroidogenic factor 1 (Homo sapiens), sequence (Q13285 whole entry, looked up, the tested form may be a part): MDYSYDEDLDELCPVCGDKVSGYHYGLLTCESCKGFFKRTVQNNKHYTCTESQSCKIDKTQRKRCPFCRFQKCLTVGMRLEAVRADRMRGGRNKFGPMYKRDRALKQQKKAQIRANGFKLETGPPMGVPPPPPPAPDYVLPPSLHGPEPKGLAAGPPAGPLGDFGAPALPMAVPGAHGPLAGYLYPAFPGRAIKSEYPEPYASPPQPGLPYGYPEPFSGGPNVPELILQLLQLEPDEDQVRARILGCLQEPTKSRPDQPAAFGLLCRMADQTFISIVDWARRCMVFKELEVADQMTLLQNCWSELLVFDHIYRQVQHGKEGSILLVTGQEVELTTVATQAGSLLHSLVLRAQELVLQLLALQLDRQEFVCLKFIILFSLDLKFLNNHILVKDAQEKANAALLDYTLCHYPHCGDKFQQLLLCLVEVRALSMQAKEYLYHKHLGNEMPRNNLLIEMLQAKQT
Nuclear receptor coactivator 3 (Homo sapiens), sequence (Q9Y6Q9 whole entry, looked up, the tested form may be a part): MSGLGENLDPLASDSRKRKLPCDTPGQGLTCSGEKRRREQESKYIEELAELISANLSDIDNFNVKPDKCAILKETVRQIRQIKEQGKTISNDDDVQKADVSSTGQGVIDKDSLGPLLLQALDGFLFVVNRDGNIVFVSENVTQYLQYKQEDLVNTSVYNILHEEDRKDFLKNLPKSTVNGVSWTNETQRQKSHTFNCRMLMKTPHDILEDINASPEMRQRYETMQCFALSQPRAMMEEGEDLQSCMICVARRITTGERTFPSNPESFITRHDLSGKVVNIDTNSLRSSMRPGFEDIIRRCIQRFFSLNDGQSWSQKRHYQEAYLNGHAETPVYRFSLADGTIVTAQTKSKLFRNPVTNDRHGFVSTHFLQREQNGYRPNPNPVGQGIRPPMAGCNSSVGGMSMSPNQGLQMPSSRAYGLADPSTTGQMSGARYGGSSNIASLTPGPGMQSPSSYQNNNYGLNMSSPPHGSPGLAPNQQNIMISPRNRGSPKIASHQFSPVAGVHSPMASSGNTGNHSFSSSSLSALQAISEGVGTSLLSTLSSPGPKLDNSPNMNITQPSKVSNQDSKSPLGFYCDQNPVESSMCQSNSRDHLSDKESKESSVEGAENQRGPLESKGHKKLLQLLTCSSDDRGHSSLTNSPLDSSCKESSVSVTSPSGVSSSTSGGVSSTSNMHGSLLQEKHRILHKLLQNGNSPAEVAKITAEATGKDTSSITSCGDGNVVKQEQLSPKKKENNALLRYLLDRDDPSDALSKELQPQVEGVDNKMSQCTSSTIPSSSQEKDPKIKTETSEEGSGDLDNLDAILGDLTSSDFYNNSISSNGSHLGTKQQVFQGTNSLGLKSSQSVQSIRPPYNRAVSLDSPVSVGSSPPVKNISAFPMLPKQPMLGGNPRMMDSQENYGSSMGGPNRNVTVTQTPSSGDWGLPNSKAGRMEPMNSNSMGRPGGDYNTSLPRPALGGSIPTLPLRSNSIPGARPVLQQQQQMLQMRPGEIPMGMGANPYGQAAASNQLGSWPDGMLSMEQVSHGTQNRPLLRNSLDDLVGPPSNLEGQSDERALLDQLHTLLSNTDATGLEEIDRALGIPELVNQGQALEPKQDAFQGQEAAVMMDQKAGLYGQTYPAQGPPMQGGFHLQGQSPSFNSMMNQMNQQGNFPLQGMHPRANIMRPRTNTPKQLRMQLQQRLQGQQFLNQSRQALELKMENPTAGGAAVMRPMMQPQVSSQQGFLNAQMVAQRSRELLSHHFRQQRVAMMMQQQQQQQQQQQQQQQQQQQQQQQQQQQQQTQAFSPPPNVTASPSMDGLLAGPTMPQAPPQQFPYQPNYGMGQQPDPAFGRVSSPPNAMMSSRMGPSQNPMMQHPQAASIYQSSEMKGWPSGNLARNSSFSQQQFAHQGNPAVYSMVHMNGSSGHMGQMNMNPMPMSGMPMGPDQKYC
Nuclear receptor coactivator 1 (Homo sapiens), sequence (Q15788 whole entry, looked up, the tested form may be a part): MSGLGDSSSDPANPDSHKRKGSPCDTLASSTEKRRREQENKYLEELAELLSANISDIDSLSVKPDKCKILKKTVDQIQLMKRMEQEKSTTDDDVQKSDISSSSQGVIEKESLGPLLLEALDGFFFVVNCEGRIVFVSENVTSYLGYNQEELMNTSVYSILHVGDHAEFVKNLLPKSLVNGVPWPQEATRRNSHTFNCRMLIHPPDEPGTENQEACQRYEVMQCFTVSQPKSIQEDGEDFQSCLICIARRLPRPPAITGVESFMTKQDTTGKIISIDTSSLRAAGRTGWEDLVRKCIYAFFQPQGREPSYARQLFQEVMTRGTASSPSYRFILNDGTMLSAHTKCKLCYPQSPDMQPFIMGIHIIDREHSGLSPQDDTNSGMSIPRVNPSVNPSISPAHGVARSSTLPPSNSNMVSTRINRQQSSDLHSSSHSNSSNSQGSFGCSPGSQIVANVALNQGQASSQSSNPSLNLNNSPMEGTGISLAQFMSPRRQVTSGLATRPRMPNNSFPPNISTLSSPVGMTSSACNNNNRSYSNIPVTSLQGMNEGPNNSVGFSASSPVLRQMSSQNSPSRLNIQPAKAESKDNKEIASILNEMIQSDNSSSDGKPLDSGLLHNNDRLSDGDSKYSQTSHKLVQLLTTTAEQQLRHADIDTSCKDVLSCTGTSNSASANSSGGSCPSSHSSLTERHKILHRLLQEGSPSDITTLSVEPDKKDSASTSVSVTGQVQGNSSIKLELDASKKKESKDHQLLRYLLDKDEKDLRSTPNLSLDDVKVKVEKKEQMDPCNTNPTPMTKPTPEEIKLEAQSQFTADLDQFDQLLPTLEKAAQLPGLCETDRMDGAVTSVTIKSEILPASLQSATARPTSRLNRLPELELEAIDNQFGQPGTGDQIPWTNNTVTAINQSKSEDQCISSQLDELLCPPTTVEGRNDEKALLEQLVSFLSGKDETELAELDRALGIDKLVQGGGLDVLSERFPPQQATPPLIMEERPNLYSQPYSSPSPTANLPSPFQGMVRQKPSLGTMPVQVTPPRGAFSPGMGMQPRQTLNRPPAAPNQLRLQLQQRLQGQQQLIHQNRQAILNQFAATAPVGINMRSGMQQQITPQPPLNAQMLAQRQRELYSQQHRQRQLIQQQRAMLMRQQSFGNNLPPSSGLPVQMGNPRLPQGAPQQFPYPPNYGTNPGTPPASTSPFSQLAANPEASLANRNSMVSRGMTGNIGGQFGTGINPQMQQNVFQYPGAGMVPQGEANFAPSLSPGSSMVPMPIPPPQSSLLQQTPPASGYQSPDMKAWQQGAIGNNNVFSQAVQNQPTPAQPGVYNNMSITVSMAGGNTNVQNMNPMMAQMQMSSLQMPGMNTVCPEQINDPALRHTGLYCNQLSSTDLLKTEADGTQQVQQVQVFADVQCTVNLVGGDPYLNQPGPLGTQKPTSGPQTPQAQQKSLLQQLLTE
Nuclear receptor subfamily 5 group A member 2 (Homo sapiens), sequence (O00482 whole entry, looked up): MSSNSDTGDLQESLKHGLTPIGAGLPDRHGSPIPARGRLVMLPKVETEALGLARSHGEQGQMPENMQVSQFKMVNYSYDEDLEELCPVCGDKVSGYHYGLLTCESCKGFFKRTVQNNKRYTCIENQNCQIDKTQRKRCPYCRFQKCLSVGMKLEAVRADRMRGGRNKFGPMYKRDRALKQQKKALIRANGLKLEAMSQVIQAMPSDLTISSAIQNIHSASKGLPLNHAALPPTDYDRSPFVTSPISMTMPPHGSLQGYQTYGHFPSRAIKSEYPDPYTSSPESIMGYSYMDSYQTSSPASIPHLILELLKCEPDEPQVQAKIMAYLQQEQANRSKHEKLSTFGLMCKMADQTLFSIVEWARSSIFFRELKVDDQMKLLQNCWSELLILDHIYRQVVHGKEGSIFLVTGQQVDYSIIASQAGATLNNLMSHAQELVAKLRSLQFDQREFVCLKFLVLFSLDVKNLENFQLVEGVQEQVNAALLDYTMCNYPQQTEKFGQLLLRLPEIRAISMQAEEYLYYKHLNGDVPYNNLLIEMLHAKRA

CCCCn1c(O)c(C(C)=Nc2ccc(C(=O)O)cc2)c(=O)[nH]c1=O
inactive: [1] 1.79% | [2] 12.1%

COc1cccc(C(c2nnnn2Cc2ccccc2)N2CCC(n3c(=O)[nH]c4ccccc43)CC2)c1OC (stereo not given)
inactive: [1] 25.4% | [2] 8.5% | [3] -25.2% | [4] 20.2%

CSCCC(c1nnnn1-c1ccc2c(c1)OCCO2)N1CCC(n2c(=O)[nH]c3ccccc32)CC1 (stereo not given)
inactive: [1] 15% | [2] 14.7% | [3] -22.6% | [4] 20.9%

COC(=O)[C@@H]1[C@@H](C(=O)OC)C2(c3ccccc3-c3ccccc32)N(c2ccc(Cl)cc2)N1C#N
active: [2] 30.6%
inactive: [1] -0.96%

O=c1[nH]c2ccccc2n1C1CCN(C(CCc2ccccc2)c2nnnn2C2CCCCC2)CC1 (stereo not given)
inactive: [1] 11.8% | [2] 12.5% | [3] 2.31% | [4] -5.85%

N#CC(C#N)=NNc1ccc(-n2ccc(C(F)(F)F)n2)cc1
active: [1] 49.1% | [2] 52.6% | [4] 56.3%
inactive: [3] 40.7%

CCCCNS(=O)(=O)c1ccc(OCC(=O)N2CCN(Cc3ccc4c(c3)OCO4)CC2)cc1
inactive: [1] 10.7% | [2] 26.6%

COC1=CC2C3Cc4ccc(OC)c(O)c4C2(CCN3C)CC1=O (stereo not given)
inactive: [1] 7% | [2] 11.3%

C[C@H]1CCC[C@@H](O)CCC/C=C/c2cc(O)cc(O)c2C(=O)O1
active: [1] 61.8% | [2] 63.4% | [4] 56.1%
inactive: [3] 29.2%

C/C(=N\Nc1ccccc1)c1c(O)[nH]c(=O)[nH]c1=O
inactive: [1] 0.35% | [2] 17.7% | [3] -2.36% | [4] 13.6%

CC/C(=N\Nc1ccccc1)c1c(O)[nH]c(=O)[nH]c1=O
inactive: [1] 14.7% | [2] 20.4%

C=C1C(C)C2C(Cc3ccccc3)NC(=O)C23OC(=O)/C=C/C(O)CCCC(C)C/C=C/C3C1O (stereo not given)
inactive: [1] 10.6% | [2] 22.1%

CCCNC(=O)N1[C@H]2CC[C@@H]1C(C(=O)OC)=C(c1ccc(OC(F)(F)F)cc1)C2
inactive: [1] 14.2% | [2] -7.81%

COc1ccc(OC(=O)N(C)C)c(CN(C)C)c1
inactive: [1] 5.12% | [2] -6.66%

COc1cccc(C(c2nnnn2-c2ccc3c(c2)OCCO3)N2CCC(n3c(=O)[nH]c4ccccc43)CC2)c1OC (stereo not given)
inactive: [1] 26.6% | [3] -22.4% | [4] 24.7%
active: [2] 35.9%

C[C@H]1CCC/C=C/C2C[C@H](O)CC2[C@H](O)/C=C/C(=O)O1 (stereo not given in full)
active: [1] 69.2% | [2] 80.2%

Cc1cc(C)n(-c2ccc(NN=C(C#N)C#N)cc2)n1
active: [1] 43.3% | [2] 61.8%

CC(=C1C(=O)c2ccccc2C1=O)N1CCN(CCN=Cc2c(O)n(C)c(=O)n(C)c2=O)CC1
inactive: [1] -8.5% | [2] -5.29%

CNC(=O)c1cccn(Cc2cc(C(F)(F)F)cc(C(F)(F)F)c2)c1=O
inactive: [1] 28.4% | [2] 11% | [3] 10.9% | [4] 3.5%

C=C1C(=O)[C@@]23C[C@H]4[C@@H]5[C@@]6(C)CCC[C@@]57[C@@H]2[C@@H](O)[C@@H]1C[C@H]3[C@H]7N4C6
inactive: [1] 3.71% | [2] 22% | [3] 26.6% | [4] 20.9%

Cc1c(C(=O)N2CCC3(CC2)OCCO3)sc2ncnc(N3CCN(c4ccccn4)CC3)c12
inactive: [1] -7.87% | [2] -13.2%

COc1ccc(-c2cc(-c3ccccc3)[n+](C)c(-c3ccccc3)c2)cc1
active: [2] 57.7% | [4] 51.3% | [5] 60.2% | [6] 96% | [7] 84.5% | [8] 77.1%
inactive: [1] 35.9% | [3] 34.3%

c1ccc(-c2cc(-c3ccccc3)[n+](-c3ccccc3)c(-c3ccccc3)c2)cc1
active: [1] 61.7% | [2] 75.9% | [3] 49.1% | [4] 81.6% | [5] 69.6% | [6] 104% | [7] 81.3% | [8] 89.4%

CCOc1ccc(-c2c(C)n(-c3ccc(OCC)cc3)c3[n+]2CCCCC3)cc1
active: [1] 96.3% | [2] 89% | [3] 74% | [4] 87.2%

CC(=O)c1c(C)n(C2CCCCC2)c2ccc(O)cc12
active: [1] 81.2% | [2] 58.5% | [3] 68.4% | [4] 60.2%

Cc1cc(-c2ccccc2)cc(-c2ccccc2)[n+]1CCc1ccccc1
active: [2] 52.1% | [4] 51.7% | [5] 51.1% | [6] 91.6% | [7] 75.2% | [8] 73.2%
inactive: [1] 37.8% | [3] 27.1%

CCC1(OC(=O)CN)C(=O)OCc2c1cc1n(c2=O)Cc2cc3ccccc3nc2-1 (stereo not given)
active: [1] 94.9% | [2] 82.8% | [3] 56.9% | [4] 77.3% | [5] 84% | [6] 103% | [7] 90.9% | [8] 82%
